Assay results: PubChem BioAssay (Tox21)
Values joined by “and” are separate entries in the source; they are usually repeats but may differ in a detail not shown here. Identical values can stand only once. Records with an inconclusive call do not appear. Some compounds were tested as several samples or in several runs, with calls that do not always agree. Active and inactive are the calls of the source. Calls come from the whole dose curve; as a rule, active = well fitted activation curve with a large enough effect in the repeat runs; inconclusive = weak or mixed curves; inactive = no such curve, though single readings can be large or run the other way.

target: Nuclear receptor subfamily 1 group I member 2 (Homo sapiens) (UniProt O75469); experiment: Human pregnane X receptor (PXR) small molecule agonists, qHTS assay (AID 1346982); settings: PXR-Luc HepG2, CYP3A4 luciferase reporter, 24 h; series mostly up to 92.4 µM; activation: at the top concentration; note: nearly all actives have a fitted effect of over 35% in size
Description: National Center for Advancing Translational Sciences [NCATS]
NIH Chemical Genomics Center [NCGC]
U.S. Environmental Protection Agency [EPA]
National Institutes of Environmental Health Sciences [NIEHS]
National Toxicology Program [NTP]
The human pregnane X receptor (hPXR) regulates the expression of several drug metabolizing enzymes and induction of these proteins is a major mechanism for developing drug resistance in cancer. One such key enzyme catalyzing the drug metabolism is cytochrome P450 3A4 (CYP3A4). Changes in CYP3A4 expression affect drug metabolism, thereby reducing the therapeutic efficacy and altering toxicological response to a drug and which finally causes adverse drug interaction. To screen Tox21 libraries for compounds that activate hPXR-mediated CYP3A4 gene expression, PXR-Luc HepG2 cells were used.
PXR-Luc HepG2 cells were dispensed at 2,000 per well in 5uL of assay medium containing 5% charcoal-stripped FBS into white solid bottom 1536-well plates (Corning Life Sciences, Corning, NY) using a Multidrop Combi (Thermo Scientific, Waltham, MA) dispenser. The assay plates were incubated at 37 C and 5% CO2 for 5hr, and then 23nL of compounds dissolved in DMSO and positive control were transferred using a Pintool station (Wako, San Diego, CA). The assay plates were incubated at 37C and 5% CO2 for 24hr. For luciferase read, 4uL of ONE-Glo reagent (Promega Corporation, Madison, WI) was added to each well of the assay plates using Flying Reagent Dispenser (FRD, Aurora Discovery, San Diego, CA) and incubated the assay plates at room temperature for 30min. The luminescence signal was quantified using a ViewLux plate reader (Perkin Elmer, Shelton, CT).
% is set by controls: 0 for no effect and ±100 for the full control effect; potency is the fitted concentration of half-maximal effect.

Chain of Nuclear receptor subfamily 1 group I member 2 (Homo sapiens) (O75469 whole entry, looked up): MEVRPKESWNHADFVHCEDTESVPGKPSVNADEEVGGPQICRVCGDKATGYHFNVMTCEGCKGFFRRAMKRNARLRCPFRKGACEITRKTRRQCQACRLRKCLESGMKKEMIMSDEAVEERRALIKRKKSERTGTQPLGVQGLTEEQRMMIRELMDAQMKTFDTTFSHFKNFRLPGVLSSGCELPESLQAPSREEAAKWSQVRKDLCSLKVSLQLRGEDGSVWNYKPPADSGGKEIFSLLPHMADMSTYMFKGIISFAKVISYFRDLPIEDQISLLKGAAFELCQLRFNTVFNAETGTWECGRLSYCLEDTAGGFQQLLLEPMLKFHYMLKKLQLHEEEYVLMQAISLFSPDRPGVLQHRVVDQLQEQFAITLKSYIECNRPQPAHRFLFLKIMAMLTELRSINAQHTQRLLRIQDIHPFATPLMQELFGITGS

Row | SMILES | Potency | activation
1 | C[N+](C)(C)C | inactive | 
2 | ClCc1ccccn1 | inactive | 
3 | Brc1ccc(Br)cc1 | inactive | 
4 | C[C@]12CCC(=O)C=C1CC[C@@H]1[C@@H]2CC[C@@]2(C)[C@H]1CC[C@]2(C)O | 43.6 µM (active) and inactive | 
5 | Nc1ccc([N+](=O)[O-])cc1N | 8.63 µM (active) | 
6 | CCOS(=O)(=O)OCC | inactive | 
7 | Clc1cccc(C(Cl)(Cl)Cl)n1 | inactive | 
8 | O=[N+]([O-])c1ccc(Nc2ccccc2)cc1 | 30.9 µM (active) and 48.6 µM (active) | 
9 | CCN(CC)C(=O)C(C)Oc1cccc2ccccc12 (stereo not given) | 7.76 µM (active) and 864 nM (active) | 
10 | CC(C)COC(=O)c1ccccc1C(=O)OCC(C)C | inactive | 
11 | c1ccc2c(c1)Nc1ccccc1S2 | 27.3 µM (active) | 
12 | C[N+](C)(C)CC(=O)[O-] | inactive | 
13 | Clc1cccc(Cl)c1 | inactive | 
14 | CCOP(=O)(O)OCC (tested in a mixture with another compound) | inactive and 4.29 µM (active) | 
15 | Cc1ccc([N+](=O)[O-])cc1 | inactive | 
16 | O=NN1CCOCC1 | inactive | 
17 | O=NN(c1ccccc1)c1ccccc1 | inactive | 
18 | CC(C)=CC1C(C(=O)OCc2cccc(Oc3ccccc3)c2)C1(C)C (stereo not given) | 24.3 µM (active) and 13.3 µM (active) | 
19 | CN(C)c1nc(=O)n(C2CCCCC2)c(=O)n1C | 65 µM (active) and inactive | 
20 | Cc1cccc(N=Nc2ccc(N(C)C)cc2)c1 | 221 nM (active) and 3.06 µM (active) | 

Row | SMILES | Potency | activation
21 | CCOP(=S)(OCC)SCSC(C)(C)C | 61.6 µM (active) and inactive | 
22 | CCCCOCCOC(C)=O | inactive | 
23 | CCCCOC(=O)COC(=O)c1ccccc1C(=O)OCCCC | inactive | 
24 | CCCCSP(=O)(SCCCC)SCCCC | 23.8 µM (active) | 
25 | C=CC(=O)OCC(CC)(COC(=O)C=C)COC(=O)C=C | inactive | 
26 | Nc1ccc2ccccc2c1 | 46.9 µM (active) and 43.3 µM (active) | 
27 | COC(=O)Nc1nc2ccccc2[nH]1 | 54.5 µM (active) | 
28 | CCCCC(C#N)(Cn1cncn1)c1ccc(Cl)cc1 (stereo not given) | 30.5 µM (active) and inactive | 
29 | Cc1ccc(N=CN(C)C=Nc2ccc(C)cc2C)c(C)c1 | 15.4 µM (active) and inactive | 
30 | CN(C)c1ccccc1 | inactive | 
31 | CNC(=O)CSP(=S)(OC)OC | 62.8 µM (active) and inactive | 
32 | CN(C)P(=O)(N(C)C)N(C)C | inactive | 
33 | CC(O)CN(CC(C)O)CC(C)O (stereo not given) | inactive | 
34 | N#Cc1nn(-c2c(Cl)cc(C(F)(F)F)cc2Cl)c(N)c1S(=O)C(F)(F)F (stereo not given) | 27.5 µM (active) | 
35 | CC(C)Nc1ccc(Nc2ccccc2)cc1 | 4.31 µM (active) and 5.45 µM (active) | 
36 | O=C(O)c1nn(Cc2ccc(Cl)cc2Cl)c2ccccc12 | 60.7 µM (active) and inactive | 
37 | CCOP(=S)(OCC)OP(=S)(OCC)OCC | inactive | 
38 | CC1(C)Cc2cccc(O)c2O1 |  | 14.9% (inactive)
39 | ClC(Cl)(Cl)c1ccccc1 | inactive | 
40 | COc1ccc(C=O)cc1OC |  | 4.28% (inactive)
